VACV E9 pol inh: vaccinia E9 polymerase processive synthesis inhibitors, primary screen, biochemical, absorbance; Vaccinia virus DNA polymerase (E9) processive complex; in vitro processive DNA synthesis, absorbance read-out; hits give low values; hit rate 0.94% among 46,000; AID 493162, 2011; normalized absorbance, % (no concentration beside the values); in the data active = normalized absorbance mostly below about 85%, no sharp cut-off; inactive = mostly above about 86%
An asterisk follows results filed as active; ! = not active in a repeat. This is one part of a sample in which hits are shown more often than they occur.

SMILES	VACV E9 pol inh
CCc1ccc(NC(=O)C2CCN(c3nnc(-n4cccc4)s3)CC2)cc1	101.1
CN1CCN(C(=O)COc2cc(=O)n(C)c3ccccc23)CC1	84.6
S=c1[nH]c2ccccc2n1Cc1ccccc1	78.2*
Cn1nnnc1SCC1=C(C(=O)O)N2C(=O)C(NC(=O)C(O)c3ccccc3)C2SC1 (configuration not stated)	64.0*
CCN(CC)CCOC(=O)C(c1ccccc1)c1ccccc1	102.7
CC1Oc2ccccc2OC1(O)c1ccc(Br)cc1 (configuration not stated)	99.4
O=C(O)CCC(=O)n1ncc2ccccc21	99.7
O=S(c1nc2ccccc2s1)N1CCOCC1 (configuration not stated)	100.4
COc1ccc(-c2n[nH]c(C(F)(F)F)c2-c2cnn(-c3ccccc3)c2)c(O)c1C	93.9
O=C(/C=C1/Sc2ccccc2N(Cc2ccc(F)cc2)C1=O)NCc1ccccc1	103.6
Cc1cc(C)[n+]2nc(-c3ccccc3)sc2n1	80.7
CN[C@@H]1CC2(C)OC([C@@H]1OC)n1c3ccccc3c3c4c(c5c6ccccc6n2c5c31)C(=O)NC4 (some centres not stated)	55.7*
Cc1ccc(SCCC(=O)O)cc1	99.6
C=CCn1c(SCC(=O)c2ccccc2)nnc1-c1ccncc1	92.9
Cc1csc2c(N3CC(C)OC(C)C3)ncnc12 (configuration not stated)	100.4
O=C(CCC(=O)c1ccccc1)NCc1ccccc1	66.7*
O=C(O)CSc1ncnc2scc(-c3ccc(Br)cc3)c12	67.6*
CCOC(=O)N1CCN(C(=O)CN(C2CCCCC2)S(=O)(=O)c2ccccc2)CC1	100.8
Cc1cc(C(=O)N2CCN(C3c4ccccc4-c4ccccc43)CC2)c(C)o1	96.0
COC(=O)c1cccc2c1-c1ccccc1/C2=N/O	57.6*
COC(=O)CSc1nc2sc3c(c2c(=O)n1-c1ccccc1)CCC3	100.3
CCOC(=O)c1c(C)oc2c1c(CN1CCN(C)CC1)c(O)c1ccccc12	99.3
COc1ccc2nc(/N=C(\N)NC(=O)N3c4ccccc4Sc4ccccc43)nc(C)c2c1	100.3
CC(=O)OCC1=C(C(=O)O)N2C(=O)[C@@H](NC(=O)CSc3ccncc3)[C@H]2SC1	59.8*
CC[C@@]1(O)C[C@H](OC2CC(N(C)C)C(OC3CC(O)C(OC4CCC(=O)C(C)O4)C(C)O3)C(C)O2)c2c(cc3c(c2O)C(=O)c2c(O)cccc2C3=O)[C@H]1C(=O)OC (some centres not stated)	37.6*
SMILES	VACV E9 pol inh
Cc1ccccc1S(=O)(=O)N1CCOCC1	94.3
Cc1ccc(N(Sc2ccc(Cl)cc2)C2C=CS(=O)(=O)C2)cc1 (configuration not stated)	86.4
CCS(=O)(=O)N1CCN=C1SCc1ccc(Cl)cc1Cl	20.8*
Cc1nc(C#N)c(N(C)C)o1	100.6
CCN(CC)CCNc1nc(C)cc(C)n1	101.8
COC(=O)CSC1=C(C#N)C(=O)NC(/C=C/c2ccccc2)S1 (configuration not stated)	93.8
CN1CCN(c2nc(-c3ccccc3)c3ccccc3n2)CC1	100.7
Cc1ccccc1OCCn1cnc2ccccc21	98.5
COc1cc(C(=O)NC(=S)NC(N)=O)cc(OC)c1OC	94.8
Cc1cc(N2CCN(c3ccccc3)CC2)n2nc(C)c(-c3ccc(Cl)cc3)c2n1	116.7
Cc1cc(C)c(S(=O)(=O)N2CCSC2C)c(C)c1 (configuration not stated)	105.7
Cn1nnnc1SCC1=C(C(=O)O)N2C(=O)C(NC(=O)C(OC=O)c3ccccc3)C2SC1 (configuration not stated)	99.1
Cc1cc(C)cc(CC(c2nc3ccccc3[nH]2)C(C)c2nc3ccccc3[nH]2)c1 (configuration not stated)	99.9
CC1=NN(c2ccccc2)C(=O)/C1=C/c1cn(CC(O)CN2CCCCC2)c2ccccc12 (configuration not stated)	31.9*
COc1ccc(NS(=O)(=O)c2ccc(C)c(Cl)c2)cc1	96.3
CCCCN(CC)c1ncnc2c1sc1nc(N3CCOCC3)c3c(c12)CC(C)(C)OC3	100.3
O=C(NO)c1cccc2c1-c1ccccc1/C2=N/O	72.7
Nc1nccc(-c2ccccc2OCc2ccc(Cl)cc2)n1	98.7
COc1ccc2nc(SC(=O)c3ccccc3)nc(C)c2c1	99.9
CCOC(=O)C1CCCN(C(=O)COc2ccc(C)c(C)c2)C1 (configuration not stated)	102.7
COc1ccc2oc(-c3ccccc3)cc(=O)c2c1	77.3
N#Cc1ccc(CSc2ccc(Cl)cc2)cc1	99.9
C(=NCc1ccccc1)c1cn(-c2ccccc2)nc1-c1cccnc1	98.2
CCOC(=O)C1CCN(C(=O)c2ccc(CC)cc2)CC1	102.7
CC(=O)Nc1sccc1C(=O)O	91.6
SMILES	VACV E9 pol inh
Clc1ccc(CN2CCN(c3cccc4[nH]ccc34)CC2)c(Cl)c1	110.7
CCCC(=O)Nc1cccc(N)c1	100.8
N#CSCC(=O)n1c2ccccc2c2ccccc21	99.8
O=C(NCC1CCCO1)c1cc2sc3ccccc3c2s1 (configuration not stated)	66.0*
CCC(N=c1cc(-c2ccc(OC)cc2)oc2ccc(C)cc12)C(=O)O (configuration not stated)	97.9
CC(=O)n1c2ccccc2c2nc(N)sc21	64.2*
O=C(O)C(Cc1ccccc1)N1C(=O)/C(=C/c2ccccc2)SC1=S (configuration not stated)	97.0
CC(C)(C)SCCNc1nc(Oc2ccc(F)cc2)nc(Oc2ccc(F)cc2)n1	95.9
Cc1cc(C)c(C(=O)Cn2c(=S)[nH]c3ccccc32)c(C)c1	100.1
c1ccc(CNc2ccc3c(ccc4c5ccccc5[nH]c34)n2)cc1	54.1*
COc1ccc(-c2nc3ccccc3n2C(=O)c2ccccc2C(=O)O)cc1	98.5
C=CCn1c2ccccc2c2nc3ccccc3nc21	91.5
CCOc1ccc(-c2c(C#N)c(N)nc(SCC#N)c2C#N)cc1	100.9

Compound activity (PubChem BioAssay)
